# Results filed as inconclusive are left out. Where a call stands in place of a potency, no number is given. The source made the active and inactive calls. Calls come from the whole dose curve; as a rule, active = well fitted curve in the direction sought with a large enough effect in the repeat runs; inconclusive = weak or mixed curves; inactive = no such curve, though single readings can be large; an effect the other way counts as inactive or inconclusive.
# Key:
# [1] = qHTS RealTime-Glo MT Cell Viability Assay in HepG2 cells - 40 hour (AID 1224870); note: nearly all actives have a fitted effect of over 50% in size
# In short: (§1)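 HepG2 cells (600/well) mixed with RealTime-Glo MT reagent, settled 5 h at 37 C/5% CO2 before compound addition. Nonlytic NanoLuc luminescence from viable-cell prosubstrate reduction read repeatedly during 40 h treatment at 37 C.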
# [2] = A CellTox Green Cytotoxicity Assay to monitor cytotoxicity in HEK293 cells - 40 hour (AID 1224871); note: nearly all actives have a fitted effect of over 45% in size
# In short: (§2)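 Read-out: fluorescence of a cell-impermeant cyanine dye staining DNA of dead cells, proportional to cytotoxicity. HEK293, 600 cells/well with reagent, compound (23 nL DMSO) added after 5 h; reads at 0, 8, 16, 24, 32, 40 h.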
# [3] = qHTS RealTime-Glo MT Cell Viability Assay in HEK293 cells - 16 hour (AID 1224872); note: top concentration of the series differs between compounds; nearly all actives have a fitted effect of over 50% in size
# In short: (§3)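 HEK293 cells seeded with NanoLuc/prosubstrate reagent, rested 5 h at 37 C, then dosed and kept at 37 C up to 40 h. Nonlytic real-time luminescence from viable cells read at 0, 8, 16, 24, 32 and 40 h.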
# [4] = qHTS RealTime-Glo MT Cell Viability Assay in HepG2 cells - 8 hour (AID 1224873); note: nearly all actives have a fitted effect of over 55% in size
# In short: as §1
# [5] = A CellTox Green Cytotoxicity Assay to monitor cytotoxicity in HEK293 cells - 24 hour (AID 1224875); note: series mostly up to about 77 µM; nearly all actives have a fitted effect of over 45% in size
# In short: as §2
# [6] = A CellTox Green Cytotoxicity Assay to monitor cytotoxicity in HepG2 cells - 16 hour (AID 1224876); note: nearly all actives have a fitted effect of over 45% in size
# In short: (§4)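 HepG2, 600 cells/well premixed w/ CellTox Green; 5 h settle, 37 C/5% CO2; pintool cpd add (DMSO); 37 C, 40 h; fluorescence read at 0, 8, 16, 24, 32, 40 h.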
# [7] = qHTS RealTime-Glo MT Cell Viability Assay in HepG2 cells - 32 hour (AID 1224877); note: nearly all actives have a fitted effect of over 55% in size
# In short: (§5)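 HepG2 cells (600/well) were dispensed with RealTime-Glo reagents, incubated 5 h at 37 °C, then treated with compounds in DMSO for up to 40 h. Nonlytic NanoLuc luminescence reflecting viable cells was read at each stated time point.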
# [8] = A CellTox Green Cytotoxicity Assay to monitor cytotoxicity in HepG2 cells - 24 hour (AID 1224878); note: nearly all actives have a fitted effect of over 45% in size
# In short: as §4
# [9] = A CellTox Green Cytotoxicity Assay to monitor cytotoxicity in HepG2 cells - 40 hour (AID 1224879); note: nearly all actives have a fitted effect of over 40% in size; note: potency is the fitted concentration of half-maximal effect
# In short: as §4
# [10] = qHTS RealTime-Glo MT Cell Viability Assay in HEK293 cells - 0 hour (AID 1224880)
# In short: (§6)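 Luminescence readout at each listed time point; HEK293, 600 cells/well, RealTime-Glo MT reagent added with cells; compounds pinned (23 nL in DMSO) after 5 h at 37 C; continuous culture at 37 C.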
# [11] = A CellTox Green Cytotoxicity Assay to monitor cytotoxicity in HEK293 cells - 32 hour (AID 1224881); note: nearly all actives have a fitted effect of over 40% in size
# In short: as §2
# [12] = A CellTox Green Cytotoxicity Assay to monitor cytotoxicity in HepG2 cells - 0 hour (AID 1224882); note: nearly all actives have a fitted effect of over 35% in size
# In short: as §4
# [13] = A CellTox Green Cytotoxicity Assay to monitor cytotoxicity in HepG2 cells - 32 hour (AID 1224883); note: nearly all actives have a fitted effect of over 50% in size; note: potency is the fitted concentration of half-maximal effect
# In short: as §4
# [14] = A CellTox Green Cytotoxicity Assay to monitor cytotoxicity in HEK293 cells - 8 hour (AID 1224884); note: nearly all actives have a fitted effect of over 35% in size
# In short: as §2
# [15] = qHTS RealTime-Glo MT Cell Viability Assay in HepG2 cells - 16 hour (AID 1224885); note: nearly all actives have a fitted effect of over 50% in size
# In short: as §5
# [16] = qHTS RealTime-Glo MT Cell Viability Assay in HEK293 cells - 24 hour (AID 1224886)
# In short: as §3
# [17] = qHTS RealTime-Glo MT Cell Viability Assay in HEK293 cells - 8 hour (AID 1224887)
# In short: as §6
# [18] = A CellTox Green Cytotoxicity Assay to monitor cytotoxicity in HEK293 cells - 16 hour (AID 1224888); note: nearly all actives have a fitted effect of over 35% in size
# In short: as §2
# [19] = qHTS RealTime-Glo MT Cell Viability Assay in HepG2 cells - 0 hour (AID 1224889); note: nearly all actives have a fitted effect of over 50% in size
# In short: as §5
# [20] = qHTS RealTime-Glo MT Cell Viability Assay in HEK293 cells - 40 hour (AID 1224874); conditions: RealTime-Glo luminescence; max response: hits give low values; note: nearly all actives have a fitted effect of over 50% in size
# In short: as §6
SMILES,outcome [1],Potency [2],Potency [3],outcome [4],outcome [5],outcome [6],outcome [7],outcome [8],Potency [9],Potency [10],Potency [11],outcome [12],Potency [13],Potency [14],outcome [15],Potency [16],Potency [17],outcome [18],Potency [19],max response [20]
OCCC(F)(F)C(F)(F)C(F)(F)C(F)(F)C(F)(F)C(F)(F)C(F)(F)C(F)(F)F,inactive,inactive,inactive,inactive,inactive,inactive,inactive,inactive,inactive,inactive,inactive,inactive,inactive,inactive,inactive,inactive,inactive,inactive,inactive,–
CN(C)c1ccc(C=O)cc1,inactive,inactive,inactive,inactive,inactive,inactive,inactive,inactive,inactive,inactive,inactive,inactive,inactive,inactive,inactive,inactive,inactive,inactive,inactive,–
Cc1ccccc1N=O,inactive,inactive,inactive,inactive,inactive,–,inactive,inactive,inactive,inactive,inactive,inactive,inactive,inactive,inactive,inactive,inactive,inactive,inactive,–
CCOC(=O)/C=C/c1ccccc1,inactive,inactive,inactive,–,inactive,inactive,inactive,inactive,inactive,inactive,inactive,inactive,inactive,inactive,inactive,inactive,inactive,inactive,inactive,-4.48% (inactive)
CC(C)c1ccc2cc(C(C)C)ccc2c1,inactive,inactive,inactive,inactive,inactive,inactive,inactive,inactive,inactive,inactive,inactive,inactive,inactive,inactive,inactive,inactive,inactive,inactive,inactive,–
Cc1ccccc1C(=O)Nc1ccc(C(=O)N2CCCC(N(C)C)c3ccccc32)cc1 (stereo not given),inactive,inactive,inactive,inactive,inactive,inactive,inactive,–,6.74 µM (active),inactive,inactive,inactive,7.56 µM (active),inactive,inactive,–,inactive,inactive,inactive,–
O=S(=O)(O)c1ccc2cc(O)c(S(=O)(=O)O)cc2c1,inactive,inactive,inactive,inactive,inactive,inactive,–,inactive,inactive,inactive,inactive,inactive,inactive,inactive,inactive,inactive,inactive,inactive,inactive,–
CCOCCOC(=O)/C=C/c1ccc(OC)cc1,inactive,inactive,inactive,–,inactive,inactive,inactive,inactive,inactive,inactive,inactive,inactive,inactive,inactive,inactive,inactive,inactive,inactive,inactive,4.37% (inactive)
CN(C)C(=O)CNC(=O)Cc1ccccc1,inactive,inactive,inactive,–,inactive,inactive,inactive,inactive,inactive,inactive,inactive,inactive,inactive,inactive,inactive,inactive,inactive,inactive,inactive,4.97% (inactive)
CC(=O)c1sc(C)nc1C,inactive,inactive,inactive,inactive,inactive,–,inactive,inactive,inactive,inactive,inactive,inactive,inactive,inactive,inactive,inactive,–,inactive,–,–
CCC(C)NC(N)=O (stereo not given),inactive,inactive,inactive,inactive,inactive,inactive,inactive,inactive,inactive,inactive,inactive,inactive,inactive,inactive,inactive,inactive,–,inactive,inactive,–
CC1COc2ccccc2N1 (stereo not given),inactive,inactive,inactive,inactive,inactive,inactive,–,inactive,inactive,inactive,inactive,inactive,inactive,inactive,inactive,–,inactive,inactive,inactive,–
COc1ccc2c(c1OC)C(=O)O[C@@H]2[C@H]1c2c(cc3c(c2OC)OCO3)CCN1C,inactive,inactive,inactive,inactive,inactive,–,inactive,inactive,–,–,inactive,inactive,–,inactive,inactive,–,inactive,inactive,inactive,–
Cc1cccc(OCC(O)CNC(C)(C)C)c1C (stereo not given),inactive,inactive,inactive,–,inactive,inactive,inactive,inactive,inactive,inactive,inactive,inactive,inactive,inactive,inactive,inactive,inactive,inactive,inactive,0.394% (inactive)
COC(=O)CCCCCCCC(=O)OC,inactive,inactive,inactive,–,inactive,inactive,inactive,inactive,inactive,inactive,inactive,inactive,inactive,inactive,inactive,inactive,inactive,inactive,inactive,11.9% (inactive)
NCCS,inactive,inactive,inactive,–,inactive,inactive,inactive,inactive,inactive,inactive,inactive,inactive,inactive,inactive,inactive,inactive,inactive,inactive,inactive,7.37% (inactive)

SMILES,outcome [1],Potency [2],Potency [3],outcome [4],outcome [5],outcome [6],outcome [7],outcome [8],Potency [9],Potency [10],Potency [11],outcome [12],Potency [13],Potency [14],outcome [15],Potency [16],Potency [17],outcome [18],Potency [19],max response [20]
CCCC(=O)C(C)=O,inactive,inactive,inactive,inactive,inactive,inactive,inactive,inactive,inactive,inactive,inactive,inactive,inactive,inactive,inactive,inactive,inactive,inactive,inactive,–
On1nnc2ccccc21,inactive,inactive,inactive,inactive,inactive,inactive,inactive,inactive,inactive,inactive,inactive,inactive,inactive,inactive,inactive,inactive,–,inactive,inactive,–
O=C(OCC(COC(=O)c1cccnc1)(COC(=O)c1cccnc1)COC(=O)c1cccnc1)c1cccnc1,inactive,inactive,inactive,inactive,inactive,inactive,inactive,inactive,inactive,inactive,inactive,inactive,inactive,inactive,inactive,inactive,inactive,inactive,inactive,–
CCc1ccc(C=O)cc1,inactive,inactive,inactive,–,inactive,inactive,inactive,inactive,inactive,inactive,inactive,inactive,inactive,inactive,inactive,inactive,inactive,inactive,inactive,-4.49% (inactive)
O=C(CCN1CCN(CCO)CC1)N1c2ccccc2Sc2ccc(C(F)(F)F)cc21,inactive,inactive,inactive,–,inactive,inactive,inactive,inactive,inactive,inactive,inactive,inactive,inactive,inactive,inactive,inactive,inactive,inactive,inactive,-11.6% (inactive)
CC(CN)CC(C)(C)CCN (stereo not given),inactive,inactive,inactive,–,inactive,inactive,inactive,inactive,inactive,inactive,inactive,inactive,inactive,inactive,inactive,inactive,inactive,inactive,inactive,6.3% (inactive)
NNc1nnc(NN)c2ccccc12,inactive,inactive,inactive,inactive,inactive,inactive,inactive,inactive,inactive,–,inactive,inactive,inactive,inactive,inactive,inactive,inactive,inactive,inactive,–
CCCCCOC(=O)CCC,inactive,inactive,inactive,inactive,inactive,–,–,inactive,inactive,inactive,inactive,inactive,inactive,inactive,inactive,inactive,–,inactive,inactive,–
ClCCCl,inactive,inactive,inactive,–,inactive,inactive,inactive,inactive,inactive,inactive,inactive,inactive,inactive,inactive,inactive,inactive,inactive,inactive,inactive,-0.252% (inactive)
COc1cc(N)ccc1C,inactive,inactive,inactive,inactive,inactive,inactive,inactive,inactive,inactive,inactive,inactive,inactive,inactive,inactive,inactive,inactive,inactive,inactive,inactive,–
CCCCCCOC(=O)CC,inactive,inactive,inactive,inactive,inactive,–,inactive,inactive,inactive,inactive,inactive,inactive,inactive,inactive,inactive,inactive,inactive,inactive,inactive,–
OC[C@H](Cc1cccc(O)c1)[C@H](CO)Cc1cccc(O)c1,inactive,inactive,inactive,–,inactive,inactive,inactive,inactive,inactive,inactive,inactive,inactive,inactive,inactive,inactive,inactive,inactive,inactive,inactive,-10.5% (inactive)
C=C(C)C(=O)OCCNC(C)(C)C,inactive,inactive,inactive,inactive,inactive,inactive,inactive,inactive,inactive,inactive,inactive,inactive,inactive,inactive,inactive,inactive,inactive,inactive,inactive,–
CC(C)CCCC(C)(C)O,inactive,inactive,–,inactive,inactive,inactive,inactive,inactive,inactive,inactive,inactive,inactive,inactive,inactive,inactive,inactive,–,inactive,inactive,-4.36% (inactive)
CCCCCCCCCCCCCC,inactive,inactive,inactive,–,inactive,–,inactive,inactive,inactive,inactive,inactive,inactive,inactive,inactive,inactive,inactive,–,inactive,inactive,3.06% (inactive)

# From PubChem BioAssay (Tox21)
